Laboratory results taken from the OligoGym collection.

Molecular target: C3orf33
Test: pooled miR-30 sensor sort-seq; sequence = guide strand
Details: shRNA
Further: reference of the scale not given here.

Sequence	sensor-assay potency score (higher = more potent)
TATAAGTTCTCTGAACTTCAGT	-0.164
TTGTTCATGTTGTCTTTCCATA	-1.3
TTAACAAGAACAGTTTTGCCAA	-0.169
TTGAATTTTTCTAAGTAACTTT	-0.235
TACTCCAGCCAACTTAACCAGC	-1.6
TAACTTTCTTTTTTCAAGCTGA	-0.0803
TTTGATGTCAGTCGAATGCTTC	-0.51
TTTAGCTCTTTTTGTAACCATG	-1.58
TCAAGCTGAAATCTGATCCTGT	0.793
TAAATTTTGATGTCAGTCGAAT	-0.673
TTTTTCATAATAACTTTCTTTT	-0.968
TTCTTTTTCAGAGTCTTCCTTC	0.254

Molecular target: C3orf64
Test: as above
Details: shRNA

Sequence	sensor-assay potency score (higher = more potent)
TTAGCATCTTCTATAGGTCTGA	0.396
TAAACAAGTTGGAACACTCTGG	0.509
TTAATCACAAATGCTCTCCATG	-0.629
TATAGGTCTGAAGTTGAGCTGA	0.14
TATAGCTTTGTAGCTCAGCAAA	-1.7
